# Experimental data taken from paper PMC10726135, “HNF4α isoforms regulate the circadian balance between carbohydrate and lipid metabolism in the liver”.
# The full ranking holds about 18,000 sequences; the median of “log2 normalized intensity” is about 0.36, and the highest 2% start at about 7.3. This excerpt belongs to a sample that is enriched for the highest values.
# Molecular target: T1, HNF4alpha8 (COS-7 nuclear extract) (Homo sapiens, UniProt P41235-5 1-452)
# T1 sequence: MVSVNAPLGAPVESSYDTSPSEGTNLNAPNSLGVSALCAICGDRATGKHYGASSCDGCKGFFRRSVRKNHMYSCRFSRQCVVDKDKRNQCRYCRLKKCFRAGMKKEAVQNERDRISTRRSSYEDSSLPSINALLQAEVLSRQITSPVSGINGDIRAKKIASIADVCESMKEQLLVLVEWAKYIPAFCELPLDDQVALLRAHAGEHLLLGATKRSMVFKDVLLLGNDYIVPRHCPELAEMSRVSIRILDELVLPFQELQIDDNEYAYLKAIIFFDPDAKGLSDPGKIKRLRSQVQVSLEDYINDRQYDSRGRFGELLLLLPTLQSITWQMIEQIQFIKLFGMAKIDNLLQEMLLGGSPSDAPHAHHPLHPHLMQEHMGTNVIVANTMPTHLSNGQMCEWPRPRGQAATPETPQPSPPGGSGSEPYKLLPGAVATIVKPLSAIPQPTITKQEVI
# Test: protein-binding microarray; COS-7 nuclear extract on double-stranded Agilent 4x180k PBM; binding buffer, salt, pH and temperature not given in the material; high values mean tight binding
# Conditions: chain copies: 2; label: 3' end of strand 1 on the slide; dsDNA, one strand shown
# In short: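 Binding signal is the background-corrected, normalized gProcessedSignal calculated by Agilent software. It was measured by applying nuclear extracts of COS-7 cells transiently transfected with a human HNF4α isoform expression vector to a custom Agilent SurePrint G3 4x180k array of ~44,000 double-stranded ~60-nt test sequences in quadruplicate, then imaging bound HNF4α on an Agilent G2565CA scanner at 2-µm resolution.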
row,Sequence,binding signal
1,CCTTTGAGGAGGCCTTTCCTGACCCCTCCTGCCTAGGGAGATTAGAGTATCGGTCGA,4.78 log2 normalized intensity
2,TGACCTTTGCCTCATTCTTATTGCCTCATGGCCTAGGGAGATTAGAGTATCGGTCGA,4.2 log2 normalized intensity
3,TTAGGATGACCTTTAGATTCTTACAGGCAAGCCTAGGGAGATTAGAGTATCGGTCGA,4.57 log2 normalized intensity
4,CTGGTTGGAATTCCAGTGTTCACATCTGATGCCTAGGGAGATTAGAGTATCGGTCGA,1.09 log2 normalized intensity
5,CTGCAGTGTGACCTTTGCCTTCTTGACATCGCCTAGGGAGATTAGAGTATCGGTCGA,6.8 log2 normalized intensity
6,CCTAAATCTAAGCTGGACTTTGAACTTCATGCCTAGGGAGATTAGAGTATCGGTCGA,9.68 log2 normalized intensity
7,TTGCAGACCTTGGTCAAAGTGACACATTCCGCCTAGGGAGATTAGAGTATCGGTCGA,0.772 log2 normalized intensity
8,ACTCAGGCATTCTGACCTTTGTCTCCAGGCGCCTAGGGAGATTAGAGTATCGGTCGA,6.52 log2 normalized intensity
9,CAGTGGACTTTGTCCTTCATCTATCTCCTTGCCTAGGGAGATTAGAGTATCGGTCGA,5.95 log2 normalized intensity
10,AGGATGGGCCATGACCTTTACCCCCATTTGGCCTAGGGAGATTAGAGTATCGGTCGA,8.39 log2 normalized intensity
11,CATTGATAATTCAGTTTCATTGCACTTTGCGCCTAGGGAGATTAGAGTATCGGTCGA,4.62 log2 normalized intensity
12,CATGGACTTTGAACCAAGATATGCTAACATGCCTAGGGAGATTAGAGTATCGGTCGA,5.27 log2 normalized intensity
13,AGTTTGGTGGACTTTGGCCGTGAAGCCGTCGCCTAGGGAGATTAGAGTATCGGTCGA,6.75 log2 normalized intensity
14,GGCATGGGAAGCAGTGAGGGTGGGTTCAAAGCCTAGGGAGATTAGAGTATCGGTCGA,1.64 log2 normalized intensity
15,CTCTTTTACTGTACTTCTTTAGGACTGCTCGCCTAGGGAGATTAGAGTATCGGTCGA,1.37 log2 normalized intensity
16,GAGTACTTGGACTTTAACCTTTAGATTACTGCCTAGGGAGATTAGAGTATCGGTCGA,7.94 log2 normalized intensity
17,AGATAGCATTCCAAGAGAGCAAAGTGCTTTGCCTAGGGAGATTAGAGTATCGGTCGA,1.21 log2 normalized intensity
18,CACATACACCTGCGTGTACTAAGGTCTTAAGCCTAGGGAGATTAGAGTATCGGTCGA,1.24 log2 normalized intensity
19,TCTTTGCCCTCTTGGTATCAGCTTTGAGACGCCTAGGGAGATTAGAGTATCGGTCGA,1.91 log2 normalized intensity
20,CATCTGGGCAAGGTGTCAACCTTCATTCTCGCCTAGGGAGATTAGAGTATCGGTCGA,0.575 log2 normalized intensity
21,CTAACCAGCTCTATCAGTCTGGGTCCAGTCGCCTAGGGAGATTAGAGTATCGGTCGA,2.82 log2 normalized intensity

row,Sequence,binding signal
1,TGGACAACTGTACTTTGGACTGGGGACCTGGCCTAGGGAGATTAGAGTATCGGTCGA,6.02 log2 normalized intensity
2,GGTGAGTCTTTGCCCCTGGACTTTGAATTTGCCTAGGGAGATTAGAGTATCGGTCGA,5.75 log2 normalized intensity
3,ACGACCTTTGGACTTGAATTATCCTTATGGGCCTAGGGAGATTAGAGTATCGGTCGA,6.99 log2 normalized intensity
4,TAGGAGACTGTCTTAGGAAAGAACAGGTCAGCCTAGGGAGATTAGAGTATCGGTCGA,0.841 log2 normalized intensity
5,CACCTGTGTCAACATGGACTTTGTTGTTTGGCCTAGGGAGATTAGAGTATCGGTCGA,4.99 log2 normalized intensity
6,AGTCTCAAAGGTCAGATGACAGAATTGGTCGCCTAGGGAGATTAGAGTATCGGTCGA,4.15 log2 normalized intensity
7,CATATCTGGAATTTCAAAGGGAGCATATGTGCCTAGGGAGATTAGAGTATCGGTCGA,1.31 log2 normalized intensity
8,CACCACTAGGAAACTGACCTTTGCTCATGAGCCTAGGGAGATTAGAGTATCGGTCGA,7.58 log2 normalized intensity
9,TGTGCTGCCCCCGATAGCACTATTAGTCTTGCCTAGGGAGATTAGAGTATCGGTCGA,3.06 log2 normalized intensity
10,GGCATTAATTCTTCTTTGAAAGTTTGGTGGGCCTAGGGAGATTAGAGTATCGGTCGA,1.65 log2 normalized intensity
11,CTAGTTAAGTCACTGGGCTGATGACCTTTGGCCTAGGGAGATTAGAGTATCGGTCGA,6.81 log2 normalized intensity
12,CAAATAAACCTTTGACCAATTGACCCTATCGCCTAGGGAGATTAGAGTATCGGTCGA,4.69 log2 normalized intensity
13,AGATCATCCTGCAGTTCCTGATCTTTGACCGCCTAGGGAGATTAGAGTATCGGTCGA,7.84 log2 normalized intensity
14,CACTTTCCACTCTCTACTGATATGTCCTCCGCCTAGGGAGATTAGAGTATCGGTCGA,1.83 log2 normalized intensity
15,TTCAAATTCTTTGCCATGACCTTTGAAGCCGCCTAGGGAGATTAGAGTATCGGTCGA,7.52 log2 normalized intensity
16,GACAAAGGTCATTCATGTGCAGGTTGGAATGCCTAGGGAGATTAGAGTATCGGTCGA,3.11 log2 normalized intensity
17,CAATCCAGAAGGCGCTGAACTTTGCCTTGTGCCTAGGGAGATTAGAGTATCGGTCGA,5.04 log2 normalized intensity
18,CTATGTCAGGCCATTTCACCTTTGCCCTGTGCCTAGGGAGATTAGAGTATCGGTCGA,7.53 log2 normalized intensity
19,TTGCCTAACTGCTGCATGTCATGACCTTCAGCCTAGGGAGATTAGAGTATCGGTCGA,3.69 log2 normalized intensity
20,GGACTAAGAATTGCTCAACCTGGACCTCATGCCTAGGGAGATTAGAGTATCGGTCGA,1.89 log2 normalized intensity
21,ATGTGACCTTTTGGACCACAGAGTGACCTGGCCTAGGGAGATTAGAGTATCGGTCGA,5.66 log2 normalized intensity

row,Sequence,binding signal
1,TCCAAAATACGACCTTTGGACAGGGTGACGGCCTAGGGAGATTAGAGTATCGGTCGA,7.56 log2 normalized intensity
2,GGATAATGTGCCCTTTGTACCTGGGGCAAAGCCTAGGGAGATTAGAGTATCGGTCGA,5.83 log2 normalized intensity
3,ATGTCTCCAGAAACCAACCTTTGATCATTCGCCTAGGGAGATTAGAGTATCGGTCGA,5.75 log2 normalized intensity
4,AGTGGACTTTGACCTTGTTTTCAATGACTAGCCTAGGGAGATTAGAGTATCGGTCGA,7.8 log2 normalized intensity
5,CTCTTTAGGCTGGACTCTGACCCATTCCTTGCCTAGGGAGATTAGAGTATCGGTCGA,5.82 log2 normalized intensity
6,AAAAGGATGCTAGGTTTGTGAGTCCAAAGGGCCTAGGGAGATTAGAGTATCGGTCGA,5.08 log2 normalized intensity
7,ATAAGGTAACAGGCCAAAGGGCAAGAACAAGCCTAGGGAGATTAGAGTATCGGTCGA,3.1 log2 normalized intensity
8,AAAGCCACCCCTTTCTCCTCTCTTTCCATAGCCTAGGGAGATTAGAGTATCGGTCGA,0.633 log2 normalized intensity
9,TCCCTTTGATATTTATCAAGATGAACTTTGGCCTAGGGAGATTAGAGTATCGGTCGA,5.51 log2 normalized intensity
10,TCTCAGGTGAGCAGAGGGAGGACAAAGTTCGCCTAGGGAGATTAGAGTATCGGTCGA,5.01 log2 normalized intensity
11,ACACTGGGCTAGAGGTCTTAATCTTTTTACGCCTAGGGAGATTAGAGTATCGGTCGA,1.15 log2 normalized intensity
12,TCTTTCAGTGTTGACCTTTGAACATTTCTTGCCTAGGGAGATTAGAGTATCGGTCGA,8.97 log2 normalized intensity
13,TCTCGCTGCTTCGGCCTTTGACCTCGTGATGCCTAGGGAGATTAGAGTATCGGTCGA,7.09 log2 normalized intensity
14,CTCTGAGATTCGGTGAGGGATTGTTTAGGTGCCTAGGGAGATTAGAGTATCGGTCGA,0.829 log2 normalized intensity
15,CCTAGGTGCTGAAGATGCAACAGTGACCCAGCCTAGGGAGATTAGAGTATCGGTCGA,3.1 log2 normalized intensity
16,AAGTATCTCGGTCAAACCTTTGACCCTTTAGCCTAGGGAGATTAGAGTATCGGTCGA,6.9 log2 normalized intensity
17,TCAGGGGTCAATGTGCACATTCGAAGTTTTGCCTAGGGAGATTAGAGTATCGGTCGA,4.86 log2 normalized intensity
18,GATGTTGGGAGGAGTGGACTTTGATCTCAGGCCTAGGGAGATTAGAGTATCGGTCGA,9.38 log2 normalized intensity
19,ATGTGTTTGCATGACTCATAAAGAACAGTTGCCTAGGGAGATTAGAGTATCGGTCGA,0.739 log2 normalized intensity
20,ACAGGTGCTCTTTATCAGCACCAAGAACAAGCCTAGGGAGATTAGAGTATCGGTCGA,-0.837 log2 normalized intensity
21,CACCTTCTTCCTAGGCAATCCCATGACCTTGCCTAGGGAGATTAGAGTATCGGTCGA,3.52 log2 normalized intensity
